# Source: PubChem BioAssay (National Center for Advancing Translational Sciences (NCATS))
# The list is not random: actives were taken first. Their share in the collection is about 12%.
# G9a block: blocks human histone lysine methyltransferase G9a; Q96KQ7; G9a H3K9 monomethylation, AlphaScreen, 2 h; Potency, µM (doses to about 102 µM), for inactives: top-dose activity, negative = inhibition, hits mostly inhibitors; hit rate 8.8% among 350,000; AID 504332; note: % is set by controls: 0 for no effect and ±100 for the full control effect; nearly all actives have a fitted effect of over 75% in size
#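 Quantitative HTS format: methyltransferase activity on a biotin-tagged H3K9 peptide is measured by AlphaScreen, using a rabbit anti-monomethyl-H3K9 antibody with streptavidin donor and anti-IgG acceptor beads. Final levels are 20 nM enzyme, 500 nM peptide, 20 uM SAM; 2 h RT.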
# HP1b binding inh: blocks HP1-beta chromodomain binding to methylated histone tails; P83916; AlphaScreen HP1-beta / biotin-H3K9me3 peptide binding; Potency, µM (series often up to 114 µM), for the others: at the top dose activity change, negative = inhibition, usual class: inhibitors; hit rate 0.56% among 390,000; AID 540317; note: nearly all actives have a fitted effect of over 70% in size
#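 HP1-beta protein (50 nM final) preincubated 30 min at room temperature with biotinylated H3(1-18)K9me3 peptide (50 nM) in PBS pH 7.4, 0.01% Tween-20, then compound added for 30 min. AlphaScreen streptavidin donor/nickel chelate acceptor beads (10 ug/mL final), 30 min dark, luminescence read.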
# PLK1 PBD inh: blocks phosphopeptide binding to human PLK1 polo-box domain. Potency, µM, inactives show max response, negative = inhibition, actives largely listed as inhibitors. Plk1 PBD binding of FITC phosphopeptide, fluorescence polarization. hit rate 2.8% among 360,000. P53350; note: series mostly up to about 57 µM; % is set by controls: 0 for no effect and ±100 for the full control effect; nearly all actives have a fitted effect of over 65% in size
# Target sequence (P53350 whole entry, looked up, the tested form may be a part): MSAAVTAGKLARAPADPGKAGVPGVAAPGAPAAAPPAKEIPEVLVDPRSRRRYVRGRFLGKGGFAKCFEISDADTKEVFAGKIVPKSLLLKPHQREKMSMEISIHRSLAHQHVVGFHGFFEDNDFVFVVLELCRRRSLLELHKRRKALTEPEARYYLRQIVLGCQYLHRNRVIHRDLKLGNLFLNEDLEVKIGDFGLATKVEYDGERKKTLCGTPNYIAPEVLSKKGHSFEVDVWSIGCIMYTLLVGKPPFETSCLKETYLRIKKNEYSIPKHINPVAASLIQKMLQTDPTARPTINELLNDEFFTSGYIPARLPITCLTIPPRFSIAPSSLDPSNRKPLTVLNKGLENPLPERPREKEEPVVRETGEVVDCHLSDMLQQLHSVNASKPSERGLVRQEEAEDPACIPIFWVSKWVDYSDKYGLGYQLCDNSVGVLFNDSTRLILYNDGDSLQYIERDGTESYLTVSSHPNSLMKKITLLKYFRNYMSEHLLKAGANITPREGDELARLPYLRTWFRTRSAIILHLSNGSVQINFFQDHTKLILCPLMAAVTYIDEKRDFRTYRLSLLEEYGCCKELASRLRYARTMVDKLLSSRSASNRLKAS
# JMJD2A Tudor inh: blocks the human JMJD2A Tudor domain | AlphaScreen JMJD2A-Tudor / H3K4me3 peptide binding | Potency, µM (doses to about 114 µM), for inactives: at the highest dose activity change, negative = inhibition, usual class: inhibitors | hit rate 4.4% among 390,000; note: % is set by controls: 0 for no effect and ±100 for the full control effect; nearly all actives have a fitted effect of over 50% in size
# BAZ2B inh: BAZ2B (human) inhibition | Q9UIF8 | AlphaScreen BAZ2B-H3K14Ac peptide displacement | Potency, µM (highest dose often 114 µM), for inactives: at the top dose activity change, negative = inhibition, usual class: inhibitors | hit rate 4.4% among 360,000 | AID 504333; note: % is set by controls: 0 for no effect and ±100 for the full control effect; nearly all actives have a fitted effect of over 60% in size
#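 Complex of BAZ2B and biotin-H3K14Ac (50 nM apiece) forms over 30 min at RT, then faces library compounds up to 110 uM for another 30 min; AlphaScreen beads added, 20 min dark incubation, luminescence read.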
# Sfp PPTase inh: blocks B. subtilis Sfp PPTase activity | hit rate 3.5% among 310,000 | Biochemical Sfp PPTase activity, qHTS | Q9F4F7 | Potency, µM, inactives show largest response in the series, negative = inhibition, hits mostly inhibitors | AID 1490;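 note: the enzyme is Sfp with the accession as filed and its product quenches rhodamine fluorescence; 0% = enzyme reaction without inhibitor and -100% = no enzyme wells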
#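 Step 1, compound plus 15 nM Sfp-PPTase, 15 min, room temperature. Step 2, add rhodamine-CoA (5 uM) and BHQ-2-YbbR (12.5 uM). Step 3, read 525/598 nm fluorescence at 0 and 30 min.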
# The depositor's hits bear a star; ? = inconclusive; . = no result shown; [ ] = another dose, or the depositor's remark. Calls come from the whole dose curve; as a rule, active = well fitted curve in the direction sought with a large enough effect; inconclusive = small, poorly fitted or top-dose-only effect, or another doubt; inactive = no such curve, though single readings can be large; an effect the other way counts as inactive or inconclusive. Potency is the fitted concentration of half-maximal effect.
SMILES,G9a block,HP1b binding inh,PLK1 PBD inh,JMJD2A Tudor inh,BAZ2B inh,Sfp PPTase inh
CC1=NN(c2ccc(Cl)c(C(=O)O)c2)C(=O)C1,50µM*,-38%,-29%,56µM*,-26%,13%
CCCCCC(=O)/C=C/[C@H]1[C@H](O)CC(=O)[C@@H]1C/C=C\CCCC(=O)O,.,.,.,.,.,0%
O=C(OCC#CCSc1nnc(-c2cccc3ncccc23)o1)c1ccc(F)cc1,.,.,.,-11%,.,.
CCCn1c(C(CO)Nc2nc(-c3cccc(Br)c3)cs2)nc2ccccc21 (centres undefined),45µM*,-6%,-7%,?,?,-9%
Cc1cc(-c2csc(NC(=O)c3ccc(=O)n(C)n3)n2)c(C)n1CC1CCCO1 (centres undefined),?,26%,-8%,-24%,?,50µM*
CN(CCC#N)C(=S)NC(=O)c1ccc(S(=O)(=O)N2CCOCC2)cc1,11µM*,-10%,?,-22%,-20%,?
O=C(Nc1ccc(F)c(Cl)c1)C1CCN(S(=O)(=O)c2ccc3[nH]c(=O)ccc3c2)CC1,1%[59 µM],24%[57 µM],.,-1%,5%,.
CCS(=O)(=O)c1ncc(Cl)c(C(=O)Nc2ccc(S(=O)(=O)N3CCCC(C)C3)cc2)n1 (centres undefined),79µM*,-5%[57 µM],?,?,-24%[57.1 µM],?
Cc1cc(C)c2cc3c(N)c(C(=O)Nc4c(C)[nH]c(=O)[nH]c4=O)sc3nc2c1,-15%,89%,12%,?,50µM*,?
COc1ccccc1N=C1NC(=O)/C(=C/c2ccc(N(C)C)cc2)S1,.,-21%,20%,?,45µM*,-15%
CN(C)S(=O)(=O)c1cccc(-c2nnc(SCC(=O)NCCCCCC(=O)O)n2-c2ccc(F)cc2)c1,16µM*,47%,-19%,?,-7%,12%
CSc1cccc(N2CC(C(=O)Nc3cccc(S(=O)(=O)N4CCCC4)c3)CC2=O)c1 (centres undefined),11µM*,-11%,-11%,?,?,.
CC(=O)OC[C@@H]1O[C@H](CCO/N=C\[C@@H](C)[C@H](OCc2ccccc2)C(C)C)C=C[C@@H]1OC(C)=O,.,.,.,.,.,5%
Cc1ccc(/C=C2/C(=O)N(c3ccccc3)C(=S)N2C)o1,8.9µM*,?,-28%,?,?,5µM*
O=C1C(=O)N(C2CCNCC2)CCN1Cc1ccccc1,?,0%,.,-16%,1%,.
COc1ccc(NC(=S)N/C(=N/CS(=O)(=O)c2ccccc2)c2ccccc2)cc1,?,20%,?,-19%,5%,-5%
COc1ccc(CN(Cc2ccc(C(=O)O)cc2)C(=S)Nc2ccccc2C)cc1OC,45µM*,36%,-19%,-16%,-11%,-22%
CCOC1=NN(c2ccc(Cl)cc2)C(=O)/C1=C\N(C)C,56µM*,29%,-5%,-14%,-26%,21%
CCCCOc1ccc(N2C(=O)CC(N(O)c3ccccc3)C2=O)cc1 (centres undefined),-4%,24%,-4%,-8%,-5%,12%
O=S(=O)(CCc1ccncc1)Cc1ccc2c3c(cccc13)CC2,50µM*,25%,0%,-4%,-3%,6%
COc1ccc(NC(=O)c2sc(=S)[nH]c2N)cc1,?,-27%,?,35µM*,?,56µM*
CC1(C)C(=O)NCCN1C(=O)CC1C(=O)NCCN1Cc1cccc(C(F)(F)F)c1 (centres undefined),45µM*,35%,-20%,-11%,-15%,9%
Cc1ccnc2nc(C(=O)Nc3nc(-c4ccccn4)cs3)nn12,20%[12.7 µM],59%,-30%,22µM*,3.2µM*,14%
CCCCCOC(=O)Cn1c(=O)c2c(nc(N3CCOCC3)n2C)n(C)c1=O,10µM*,1%,-2%,?,8%,-3%
Cc1ccc(S(=O)(=O)N2[C@@H](c3ccc(Br)cc3)C(C(=O)O)=CC[C@H]2c2ccc(C(C)C)cc2)cc1,.,11%,30µM*,?,.,.
SMILES,G9a block,HP1b binding inh,PLK1 PBD inh,JMJD2A Tudor inh,BAZ2B inh,Sfp PPTase inh
CCn1ccc2cc(S(=O)(=O)N3CCCN(C(=O)NCC(C)C)CC3)ccc21,5%[59 µM],24%[57 µM],.,-2%,5%,.
N#Cc1ccc(CN2CC[C@@]3(CCCN(C(=O)c4ccco4)C3)C2)cc1,-2%[12.7 µM],.,.,.,.,20%
Cc1ccc(C)c(NC(=O)C2CC=CCC2C(=O)O)c1 (centres undefined),-9%[59 µM],37%,0%,11%,-26%,28%
Cc1cc(C(=O)CCl)c(C)n1-c1ccon1,-30%,27%,27µM*,-15%,-28%,12%
C=C1C(=O)OC2C[C@@]3(C)CCCC(=C)[C@@H]3CC12 (some centres undefined),.,.,.,.,.,-2%
COc1cccc(CN2CCN(CCc3ccccc3)C(CCO)C2)c1OC (centres undefined),-3%[0.501 µM],31%,-3%,-2%,3%,4%
Cc1ccc(NC(=O)CSc2nc3ccc(NC(=O)c4ccco4)cc3s2)cc1,?,13%,.,-35%,79µM*,.
CC(=O)C1=C(O)C(=O)N(Cc2ccccc2)C1c1ccco1 (centres undefined),50µM*,15%,-9%,?,?,-5%
N#CC1=C(c2ccc(-c3ccccc3)cc2)COC1=O,11µM*,-22%,?,-15%[11.4 µM],-26%,17%
CC(C(=O)O)N1C(=O)/C(=C/C=C/c2ccco2)SC1=S (centres undefined),3.2µM*,?,4.7µM*,3.2µM*,2.5µM*,50µM*
Nc1ccc(NC(=O)Nc2ccc(N)cc2)cc1,?,27%,4%,-10%,-17%,11%
COc1ccc(S(=O)(=O)N2CCN(C(=O)c3cc4c(s3)CCC4)CC2)cc1,.,?,?,7.9µM*,.,.
CC(C)[C@H](NC(=O)C1CC(=O)N(c2ccc3c(c2)OCO3)C1)C(=O)NC1CCCC1 (some centres undefined),56µM*,65%,-13%,21%,?,3%
CN/N=C(\Cc1nc2ccccc2[nH]1)c1ccc([N+](=O)[O-])cc1,?,2%,-11%,?,?,22µM*
COc1ccc(C(=O)NCc2ccccc2OC)cc1,-7%[59 µM],29%,-3%,1%,-3%,9%
Cc1ccc(C(=O)Nc2cccc(NC(=O)c3ccc(C)c([N+](=O)[O-])c3)n2)cc1[N+](=O)[O-],8%,-10%,3%,-33%,2%,-22%
CCN(CC)CCNC(=O)c1cc2ccccc2nc1Cl,?,-10%,1%,35µM*,79µM*,-15%
